Assay [1] in a line: qHTS assay to identify small molecule antagonists of the thyroid receptor (TR) signaling pathway (AID 743065). Also: nearly all actives have a fitted effect of over 55% in size. Also: potency is read from the fitted curve at half-maximal effect. In a few lines:
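GH3.TRE-Luc rat pituitary cells carrying two TR response elements driving luciferase were plated for 4 h, given compound plus 1 nM T3 (final), and incubated 23.5 h at 37 C. ONE-Glo luminescence measured reporter inhibition; CellTiter-Fluor fluorescence tracked cytotoxicity.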
For orientation: qHTS replaces the single test concentration by a dilution series.

For assay [2], the system named is thyroid hormone receptor (rat, GH3 cells). The experiment in a line: qHTS assay to identify small molecule agonists of the thyroid receptor (TR) signaling pathway (AID 743066; calls by dose curve).
The target of assay [3] is Estrogen receptor (Homo sapiens) (UniProt P03372). The experiment in a line: qHTS assay to identify small molecule antagonists of the estrogen receptor alpha (ER-alpha) signaling pathway (AID 743069; active = well fitted curve in the direction sought with a large enough effect in the signal ratio in the repeat runs, not every such curve was filed as active; the % refers to the signal ratio). In a few lines: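 Estradiol-stimulated ER-alpha-UAS-bla HEK293 cells, 18 hr compound exposure at 37C. LiveBLAzer B/G substrate, 2 hr RT, fluorescence read.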
Assay [4] in a line: qHTS assay to identify small molecule antagonists of the estrogen receptor alpha (ER-alpha) signaling pathway - cell viability counter screen (AID 743074; calls by dose curve;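 also: HEK293 cells carrying ER-alpha-UAS-bla reporter stimulated with 17beta-estradiol; nearly all actives have a fitted effect of over 45% in size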; also: potency is read from the fitted curve at half-maximal effect).
Assay [5] concerns the target Estrogen receptor (Homo sapiens) (UniProt P03372). Nature of the assay: qHTS assay to identify small molecule agonists of the estrogen receptor alpha (ER-alpha) signaling pathway (AID 743075; calls by dose curve;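 also: HEK293 GripTite cells with ER-alpha and UAS-driven beta-lactamase reporter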; also: potency is read from the fitted curve at half-maximal effect).
The target is the same in assay [6]. The experiment in a line: qHTS assay to identify small molecule agonists of the estrogen receptor alpha (ER-alpha) signaling pathway using the BG1 cell line (AID 743079). Also: nearly all actives have a fitted effect of over 20% in size. Also: potency is read from the fitted curve at half-maximal effect.
Assay [7] in a line: qHTS assay to identify small molecule antagonists of the estrogen receptor alpha (ER-alpha) signaling pathway using the BG1 cell line (AID 743080; calls by dose curve;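 also: BG1 cells stimulated with 17beta-estradiol alongside compound; series mostly up to about 70 µM; nearly all actives have a fitted effect of over 25% in size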). The procedure, abridged: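 Quantitative HTS on the Tox21 10K library: BG1 cells with endogenous ER-alpha and ERE-luciferase reporter, 17beta-estradiol stimulation, 21.5 h compound exposure, luminescence endpoint with parallel fluorescence cytotoxicity counter-read.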

Assay [8] in a line: qHTS assay to identify small molecule antagonists of the estrogen receptor alpha (ER-alpha) signaling pathway using the BG1 cell line - cell viability counter screen (AID 743081).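 Also: compound given together with 17beta-estradiol as the ER stimulus; series mostly up to about 70 µM; nearly all actives have a fitted effect of over 45% in size.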
Assay [9] can be described thus: qHTS assay to identify aromatase inhibitors - cell viability counter screen (AID 743084).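 Also: cells stimulated with testosterone during compound exposure; nearly all actives have a fitted effect of over 55% in size.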 Also: potency is read from the fitted curve at half-maximal effect.
The target of assay [10] is Aryl hydrocarbon receptor (Homo sapiens) (UniProt P35869). Nature of the assay: qHTS assay to identify small molecule that activate the aryl hydrocarbon receptor (AhR) signaling pathway (AID 743085). Also: nearly all actives have a fitted effect of over 15% in size. Also: potency is read from the fitted curve at half-maximal effect.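 As to activation: HG2L7.5c1 human HepG2 liver cells with stably integrated DRE-driven firefly reporter; series mostly up to about 70 µM.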 In a few lines:
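Steps: seed HepG2-AhR-luc cells; allow 5 h at 37C; pin-transfer test compound or vehicle; incubate 24 h at 37C; add viability dye (30 min, 37C) and read fluorescence; add luciferase substrate (30 min, RT) and read luminescence.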

Assay [11] in a line: qHTS assay to identify small molecule that activate the aryl hydrocarbon receptor (AhR) signaling pathway - cell viability counter screen (AID 743086).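 Also: HepG2 liver cells carrying the AhR DRE luciferase reporter; series mostly up to about 70 µM; nearly all actives have a fitted effect of over 45% in size.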 In a few lines:
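HepG2-AhR-luc (HG2L7.5c1) cells, 4000/well, were preincubated 5 h at 37C, exposed to compound in qHTS format for 24 hr at 37C, then given CellTiter-Fluor for 30 min; viability was read as fluorescence in the reporter wells.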

For assay [12], the target named is Peroxisome proliferator-activated receptor gamma (Homo sapiens) (UniProt P37231). Nature of the assay: qHTS assay to identify small molecule agonists of the peroxisome proliferator-activated receptor gamma (PPARg) signaling pathway (AID 743094; active = well fitted activation curve with a large enough effect in the signal ratio in the repeat runs, not every such curve was filed as active; the % refers to the signal ratio). In a few lines: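 Beta-lactamase FRET fluorescence was the read-out after a 1 h room-temperature substrate step, following 17 h compound treatment at 37C of HEK293H cells expressing a UAS-driven bla reporter responsive to PPARg.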

Assay [13] in a line: qHTS assay to identify small molecule antagonists of the peroxisome proliferator-activated receptor gamma (PPARg) signaling pathway - cell viability counter screen (AID 743194). Also: nearly all actives have a fitted effect of over 55% in size. In a few lines:
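PPARg-UAS-bla HEK293H cells were plated, rested 5 h at 37 C, then treated with compounds plus rosiglitazone (50 nM final) for 17 h at 37 C; viability was then read by CellTiter-Glo luminescence after 30 min at room temperature.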

Assay [14] in a line: qHTS assay for small molecule agonists of the antioxidant response element (ARE) signaling pathway (AID 743202; active = well fitted activation curve with a large enough effect in the signal ratio in the repeat runs, not every such curve was filed as active; the % refers to the signal ratio; also: potency is read from the fitted curve at half-maximal effect). In a few lines: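 Compounds delivered in DMSO to ARE-bla HepG2 cells (2,000 cells/well, pre-incubated 5 h) and left 16 h at 37 C. LiveBLAzer B/G FRET substrate then added for 2 h at RT before fluorescence reading.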
The nature of assay [15]: qHTS assay for small molecule agonists of the antioxidant response element (ARE) signaling pathway - cell viability counter screen (AID 743203; calls by dose curve; also: nearly all actives have a fitted effect of over 55% in size). The procedure, abridged: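 HepG2 cells carrying ARE-driven beta-lactamase; 2,000 cells/well; 5 hrs plating; compound pinned from DMSO; 16 hrs 37C/5% CO2; CellTiter-Glo added; 30 min RT; luminescence.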
Assay [16] in a line: qHTS assay for small molecule activators of the heat shock response signaling pathway - cell viability counter screen (AID 743209). Also: nearly all actives have a fitted effect of over 50% in size. The procedure, abridged:
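Luminescence from CellTiter-Glo, added after the beta-lactamase FRET read, gave the viability signal. Cells were HSE-bla HeLa treated with DMSO-dissolved compounds for 5 h at 37 C following overnight plating.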

In assay [17] the target is Aromatase (Homo sapiens) (UniProt P11511). The experiment in a line: qHTS assay to identify aromatase inhibitors (AID 743083).
Assay [18] addresses Peroxisome proliferator-activated receptor gamma (Homo sapiens) (UniProt P37231). The experiment in a line: qHTS assay to identify small molecule antagonists of the peroxisome proliferator-activated receptor gamma (PPARg) signaling pathway (AID 743191; calls by dose curve; also: series mostly up to about 63 µM; nearly all actives have a fitted effect of over 30% in size). In a few lines:
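GeneBLAzer PPARg UAS-bla HEK293H cells carrying a UAS-driven beta-lactamase reporter were plated at 3000 cells/well, preincubated 5 h at 37C, then given compound for 17 h at 37C; LiveBLAzer B/G FRET substrate was read after 1 h at room temperature.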

Assay [19] in a line: qHTS assay for small molecule activators of the heat shock response signaling pathway (AID 743210; active = well fitted activation curve with a large enough effect in the signal ratio in the repeat runs, with a control signal flat, not every such curve was filed as active; the % refers to the signal ratio;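 also: HeLa cells with beta-lactamase reporter driven by heat shock elements; series mostly up to about 63 µM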). The procedure, abridged:
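Reporter gene assay: HeLa cells stably bearing an HSE-bla construct, compound treatment 5 h at 37 C, LiveBLAzer substrate 2.5 h at RT, fluorescence intensity.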

A short description of assay [20]: qHTS assay to identify small molecule agonists of the peroxisome proliferator-activated receptor delta (PPARd) signaling pathway - cell viability counter screen (AID 743211). Also: nearly all actives have a fitted effect of over 55% in size. In a few lines:
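Viability of GeneBLAzer PPARd UAS-bla HEK293H cells was assessed after 17 h compound incubation at 37C, using CellTiter-Glo reagent added after the reporter read and luminescence recorded 30 min later.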

“And” between values parts separate entries of the source, which are not always exact repeats. Identical values can stand only once. Records with an inconclusive call do not appear. A structure can be active in one record and inactive in another. The source made the active and inactive calls. Unless noted, calls follow the shape of the dose curve; as a rule, active = well fitted curve in the direction sought with a large enough effect in the repeat runs; inconclusive = weak or mixed curves; inactive = no such curve, though single readings can be large; an effect the other way counts as inactive or inconclusive.

Chain of Peroxisome proliferator-activated receptor gamma (Homo sapiens) (P37231 whole entry, looked up): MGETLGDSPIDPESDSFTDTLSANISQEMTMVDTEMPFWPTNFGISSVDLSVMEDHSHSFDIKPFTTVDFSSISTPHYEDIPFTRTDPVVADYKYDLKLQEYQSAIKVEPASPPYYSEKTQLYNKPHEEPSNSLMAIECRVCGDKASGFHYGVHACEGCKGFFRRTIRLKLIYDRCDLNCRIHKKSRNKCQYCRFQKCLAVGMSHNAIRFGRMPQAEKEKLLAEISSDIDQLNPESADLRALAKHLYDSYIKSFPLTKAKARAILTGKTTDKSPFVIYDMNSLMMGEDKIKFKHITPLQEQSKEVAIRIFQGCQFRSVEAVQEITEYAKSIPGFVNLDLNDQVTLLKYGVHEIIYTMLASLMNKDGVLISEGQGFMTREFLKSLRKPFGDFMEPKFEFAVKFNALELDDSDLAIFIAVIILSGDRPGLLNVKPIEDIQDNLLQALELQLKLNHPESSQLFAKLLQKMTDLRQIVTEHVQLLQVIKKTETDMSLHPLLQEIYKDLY
Chain of Aromatase (Homo sapiens) (P11511 whole entry, looked up): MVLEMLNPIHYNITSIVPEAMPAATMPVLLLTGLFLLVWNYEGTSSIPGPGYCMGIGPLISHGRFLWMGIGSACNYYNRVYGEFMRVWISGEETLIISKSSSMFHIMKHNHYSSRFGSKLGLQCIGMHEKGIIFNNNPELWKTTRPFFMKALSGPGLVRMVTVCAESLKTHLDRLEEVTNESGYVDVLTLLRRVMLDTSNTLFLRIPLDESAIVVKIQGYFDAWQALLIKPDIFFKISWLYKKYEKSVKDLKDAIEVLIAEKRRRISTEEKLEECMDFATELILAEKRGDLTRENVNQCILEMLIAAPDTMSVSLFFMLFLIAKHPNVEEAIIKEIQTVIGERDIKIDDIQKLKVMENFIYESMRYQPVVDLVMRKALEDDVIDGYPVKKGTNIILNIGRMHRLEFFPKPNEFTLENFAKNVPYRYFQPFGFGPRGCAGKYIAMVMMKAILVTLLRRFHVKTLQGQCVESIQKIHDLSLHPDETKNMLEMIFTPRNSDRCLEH
Chain of Estrogen receptor (Homo sapiens) (P03372 whole entry, looked up): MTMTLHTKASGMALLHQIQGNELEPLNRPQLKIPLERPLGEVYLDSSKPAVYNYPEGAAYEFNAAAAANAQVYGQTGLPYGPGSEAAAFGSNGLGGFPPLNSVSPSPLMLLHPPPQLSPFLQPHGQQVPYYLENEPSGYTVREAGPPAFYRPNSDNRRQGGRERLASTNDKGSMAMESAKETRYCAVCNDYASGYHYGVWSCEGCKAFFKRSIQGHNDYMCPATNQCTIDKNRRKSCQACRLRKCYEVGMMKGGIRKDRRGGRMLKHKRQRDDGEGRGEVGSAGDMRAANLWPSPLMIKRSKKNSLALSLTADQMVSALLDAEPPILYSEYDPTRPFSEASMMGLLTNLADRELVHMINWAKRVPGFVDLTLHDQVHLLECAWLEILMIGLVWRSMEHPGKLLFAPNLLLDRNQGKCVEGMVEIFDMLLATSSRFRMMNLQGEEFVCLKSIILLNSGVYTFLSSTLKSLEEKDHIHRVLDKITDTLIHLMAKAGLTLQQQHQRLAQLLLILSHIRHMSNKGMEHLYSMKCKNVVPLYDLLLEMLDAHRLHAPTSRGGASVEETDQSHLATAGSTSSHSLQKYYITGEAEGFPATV
Chain of Aryl hydrocarbon receptor (Homo sapiens) (P35869 whole entry, looked up): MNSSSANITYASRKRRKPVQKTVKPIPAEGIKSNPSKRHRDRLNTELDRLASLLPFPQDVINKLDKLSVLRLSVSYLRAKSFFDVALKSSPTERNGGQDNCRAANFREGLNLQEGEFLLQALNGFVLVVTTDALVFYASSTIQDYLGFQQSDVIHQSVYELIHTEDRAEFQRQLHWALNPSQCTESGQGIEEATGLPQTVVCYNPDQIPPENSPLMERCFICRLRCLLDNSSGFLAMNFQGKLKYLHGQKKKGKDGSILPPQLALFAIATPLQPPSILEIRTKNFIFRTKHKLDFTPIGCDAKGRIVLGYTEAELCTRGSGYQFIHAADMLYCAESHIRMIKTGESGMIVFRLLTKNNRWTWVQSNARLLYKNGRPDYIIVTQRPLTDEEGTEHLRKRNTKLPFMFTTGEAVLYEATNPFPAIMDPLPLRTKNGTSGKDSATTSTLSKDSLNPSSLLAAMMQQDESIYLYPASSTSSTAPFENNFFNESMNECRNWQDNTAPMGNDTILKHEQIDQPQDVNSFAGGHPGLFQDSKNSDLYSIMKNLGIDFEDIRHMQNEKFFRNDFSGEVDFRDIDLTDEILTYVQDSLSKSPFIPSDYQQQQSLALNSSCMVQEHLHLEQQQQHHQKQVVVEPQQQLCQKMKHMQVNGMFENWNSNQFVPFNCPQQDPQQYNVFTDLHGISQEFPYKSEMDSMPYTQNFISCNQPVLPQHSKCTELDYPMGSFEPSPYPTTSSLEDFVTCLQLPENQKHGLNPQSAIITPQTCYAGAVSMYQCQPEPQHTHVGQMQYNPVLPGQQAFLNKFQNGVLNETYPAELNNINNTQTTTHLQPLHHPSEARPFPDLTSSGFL

`C1CN(SSN2CCOCC2)CCO1`: the values for the Potency in assay [1] and in assay [9] were 60.5 µM (active) and 61.1 µM (active), respectively. The Potency entry in assay [2], in assay [3], in assay [4], in assay [5], in assay [6] and in assay [7] was “inactive” each time. Moreover, the Potency result in assay [8], in assay [10], in assay [11], in [13], in assay [14] and in assay [15] was “inactive” in each case. Besides, the Potency result in assay [16] is “inactive”. Moreover, the molecule was called inactive in assay [12].

`COc1ccc2nc(N)sc2c1`: the Potency result in [1], in assay [2], in assay [3], in [4], in assay [5] and in [8] was “inactive” in each case. Further, the Potency result in assay [17], in assay [9], in assay [11], in assay [18], in assay [13] and in [14] was “inactive” each time. Besides, in [16], the Potency result is “inactive”. The Potency was 30.6 µM (active) and 54.5 µM (active) in assay [6]; 48.6 µM (active) and 27.3 µM (active) in [10]. Also, the molecule was classed as inactive in [12].

Turning to `O=C(O)CCCCCCCCCCCC(=O)O`, the Potency result in [1], in assay [2], in assay [8], in [17], in assay [9] and in assay [10] was “inactive” in each case. The Potency entry in assay [11], in assay [18], in assay [13], in [14], in [15] and in assay [16] was “inactive” in each case. For the same molecule, the Potency entry in [4] was “inactive and 4.36 µM (active)”. Besides, the molecule was called inactive in assay [12] and in [19].

Turning to `C=CC(C)(O)CCC=C(C)C` (stereo not drawn), the Potency result in assay [1], in assay [2], in assay [4], in assay [8], in assay [17] and in assay [9] was “inactive” each time. Also, the Potency result in [10], in [11], in assay [18], in [13], in assay [14] and in assay [15] was “inactive” in each case. Further, in [16], the Potency entry was “inactive”. Besides, the molecule was classed as inactive in [12] and in assay [19].

As for `CC(=O)[C@@]1(O)CC[C@H]2[C@@H]3C[C@H](C)C4=CC(=O)C=C[C@]4(C)[C@@]3(F)[C@@H](O)C[C@@]21C`, the Potency result in assay [1], in assay [2], in assay [3], in assay [4], in assay [5] and in [6] was “inactive” throughout. Further, the Potency entry in [8], in assay [17], in assay [9], in assay [10], in assay [11] and in [18] was “inactive” throughout. Besides, the Potency result in assay [13], in assay [14], in [16] and in assay [20] was “inactive” in each case. For the same molecule, the outcome in assay [12] and in assay [19] was inactive.

As for `c1ccc2c(c1)ccc1cc3c(ccc4ccccc43)cc12`, the Potency result in [1], in assay [2], in assay [3], in assay [4], in assay [6] and in assay [8] was “inactive” in each case. Further, the Potency entry in assay [17], in assay [9], in assay [11], in assay [13], in assay [16] and in assay [20] was “inactive” throughout. Moreover, the Potency entry in assay [5] is “inactive and 19.3 µM [fluorescent] (active)”; in assay [10], 958 nM (active) and 121 nM (active); in assay [14] it was 538 nM (active) and 959 nM (active). Also, the molecule was classed as inactive in [19].

Regarding `[O-]/[N+](=N\O)c1ccccc1`, the Potency entry in [1], in assay [2], in [3], in assay [8], in assay [17] and in [9] was “inactive” throughout. The Potency result in [11], in [18], in assay [13], in assay [15], in assay [16] and in assay [20] was “inactive” in each case. In addition, the Potency result in [5] was “inactive and 55 µM [activator] (active)”; in assay [6], 61.1 µM (active); in assay [10] it was 30.6 µM (active). Further, the outcome in [12] and in assay [19] was inactive.

Values taken from PubChem BioAssay (Tox21).
